Compound activity: PubChem BioAssay, Broad Institute
A selection: hits, their analogues and other compounds. The true share with any hit is near 6.8%.
T cruzi growth-1 – blocks T. cruzi growth in NIH3T3 culture; T. cruzi beta-gal in NIH3T3, GalScreen luminescence, 90 h; inhibition, % at 8.34 µM; 77,000 compounds, 5.9% hits; AID 624255;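 active = mean inhibition above about 93%, with at least 55% of replicates each passing it, limit read from the data, passing the limit was not always enough; inconclusive = only one of those two conditions holds; inactive = neither condition holds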
C diff HTS – inhibitors of Clostridium difficile growth; Clostridium difficile clinical isolate growth, OD600, 24 h; stronger effect = lower value; 86,000 compounds, 0.25% hits; growth activity, negative = inhibition, % at 16 µg/mL (by protocol);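 active = mean growth activity at or below -80% and every replicate also at or below -80%; inconclusive = mean at or below -80% but some replicate above -80%; inactive = mean growth activity above -80%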;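 note: 0% = DMSO wells and -100% = levofloxacin 16 µg/mL wells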
Pf Dd2 growth – inhibitors of Plasmodium falciparum Dd2 growth; P. falciparum Dd2 growth, SYBR Green, 72 h; stronger effect = lower value; activity change, % at 10 µM; 94,000 compounds, 2.3% hits; in the data active = activity change below about -80%; inconclusive = no clear call, values can overlap the other calls
T cruzi growth-2 – inhibitors of T. cruzi proliferation; 5,600 compounds, 72% hits; inhibition, % at 8.35 µM; AID 651739; shares compounds with T cruzi growth-1; T. cruzi beta-gal in NIH3T3, GalScreen luminescence, 90 h;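 active = mean replicate inhibition above about 95% and at least 55% of replicates individually reaching it, limit read from the data; inconclusive = only one of the two criteria is met; inactive = neither criterion is met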
T cruzi growth-3 – Trypanosoma cruzi proliferation inhibition | shares compounds with T cruzi growth-1 | T. cruzi beta-gal in NIH3T3, GalScreen luminescence, 90 h | inhibition, % at 2.09 µM | 5,600 compounds, 21% hits;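 active = mean inhibition above about 95%, with at least 55% of replicates also reaching it, limit read from the data; inconclusive = meets just one of the two conditions; inactive = meets neither condition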;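 note: plate controls were neutral control median for no effect and positive control median for full effect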
3T3 cytotox – cytotoxicity in mouse NIH/3T3 fibroblasts; NIH/3T3 viability, CellTiter-Glo ATP luminescence, 90 h; cytotoxicity (signal decrease), % at 8.35 µM; shares compounds with T cruzi growth-1; 5,600 compounds, 14% hits;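 active = mean signal decrease across replicates above about 35% based on untreated-well scatter, with enough replicates individually passing, limit read from the data; inconclusive = no rule stated though some were filed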;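 note: 0% = median of neutral control wells and 100% = median of positive control wells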
3T3 cytotox 2 – cytotoxicity in mouse NIH/3T3 fibroblasts; 5,600 compounds, 56% hits; NIH/3T3 viability, CellTiter-Glo ATP luminescence, 90 h; shares compounds with T cruzi growth-1; inhibition, % at 24.9 µM;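 active = mean loss of cell viability signal at or above a set limit, and enough replicates individually reaching it; inconclusive = meets only the mean limit or only the replicate share; inactive = meets neither condition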;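 note: 0% = median of neutral control wells and 100% = median of positive control wells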
An asterisk follows results filed as active; ? = inconclusive; · = no result shown; ! = a repeat was not active.

SMILES	T cruzi growth-1	C diff HTS	Pf Dd2 growth	T cruzi growth-2	T cruzi growth-3	3T3 cytotox	3T3 cytotox 2
CCCN(C)C[C@@H]1OCCCC[C@@H](C)Oc2ccc(NS(=O)(=O)c3cccs3)cc2C(=O)N([C@@H](C)CO)C[C@@H]1C	86.9	7.6	-74.0	·	·	·	·
COc1ccc(S(=O)(=O)Nc2ccc3c(c2)C(=O)N([C@H](C)CO)C[C@@H](C)[C@H](CN(C)S(=O)(=O)c2ccc(C)cc2)OCCCC[C@@H](C)O3)cc1	·	·	-61.4	·	·	·	·
O=C(O)C[C@H]1C[C@@H]2c3cc(NC(=O)Nc4ccccc4)ccc3O[C@@H]2[C@H](CO)O1	21.2	-1.4	26.7	·	·	·	·
Cc1ccc(-c2cnc3c(c2)C(=O)N([C@H](C)CO)C[C@H](C)[C@H](CN(C)C)O3)cc1	-41.2	3.9	30.0	·	·	·	·
C[C@@H]1CN([C@@H](C)CO)C(=O)c2cc(NC(=O)Nc3ccc4c(c3)OCO4)ccc2O[C@@H](C)CCCCO[C@@H]1CN(C)C(=O)NC1CCCCC1	3.0	4.4	-12.4	·	·	·	·
O=C(C[C@@H]1C[C@@H]2c3cc(NS(=O)(=O)c4ccc(F)cc4)ccc3O[C@@H]2[C@@H](CO)O1)NCc1ccc(Cl)cc1	49.1	-1.2	-19.1	·	·	·	·
CCS(=O)(=O)N1CC2(CN(CC3CCOCC3)[C@@H](CO)c3c2c2ccc(OC)cc2n3C)C1	·	20.2	-30.8	·	·	·	·
C[C@@H]1CN([C@H](C)CO)S(=O)(=O)c2ccc(C#CCC3CCCC3)cc2O[C@@H]1CN(C)C(=O)c1ccccn1	109.9*	4.7	-59.3	100.3*	29.3	51.2*	103.9*
Cc1noc(C)c1NC(=O)N(C)C[C@@H]1Oc2ccc(NC(=O)Nc3ccc(F)cc3)cc2CC(=O)N([C@H](C)CO)C[C@H]1C	·	-0.3	-8.0	·	·	·	·
O=S(=O)(c1ccc(F)cc1)N1CCCCN2[C@H](C1)[C@H](c1ccc(C#CC3CCCC3)cc1)[C@@H]2CO	116.2*	1.2	6.3	97.4*	87.3	27.1	53.6*
CCC(=O)N1CCCCN2[C@@H](CO)[C@H](c3ccc(C#Cc4ccccc4)cc3)[C@@H]2C1	111.9*	-1.3	-10.3	105.0*	73.4	58.9*	104.6*
CO[C@@H]1CN(C)C(=O)c2ccc(NC(=O)Cc3ccccc3)cc2OC[C@@H](C)N(C)C[C@H]1C	-20.5	19.8	-16.4	·	·	·	·
C[C@@H]1CN([C@@H](C)CO)S(=O)(=O)c2ccc(C#CCC3CCCC3)cc2O[C@H]1CN(C)C(=O)CN(C)C	121.7	-1.5	-60.0	·	·	·	·
C[C@@H]1CCCCO[C@H](CN(C)C(=O)Nc2ccc(C(F)(F)F)cc2)[C@@H](C)CN([C@H](C)CO)C(=O)c2cc(NS(=O)(=O)c3ccc(Cl)cc3)ccc2O1	104.3*	-5.0	-56.6	98.7*	57.6	7.2	22.0
C[C@@H]1CCCCO[C@@H](CN(C)C(=O)CCC(F)(F)F)[C@@H](C)CN([C@H](C)CO)C(=O)c2cc(N(C)C)ccc2O1	98.9*!	-0.8	-14.2	60.7	10.1	0.8	-51.8
C[C@@H]1CCCCO[C@@H](CN(C)C(=O)C2CCCCC2)[C@@H](C)CN([C@@H](C)CO)C(=O)c2cc(NS(=O)(=O)c3cccs3)ccc2O1	109.7*	0.6	-41.5	46.2	10.3	-2.4	9.7
CC(C)C#Cc1ccc([C@@H]2[C@H](C#N)N(C(=O)C3CCC3)[C@H]2CO)cc1	?	8.3	-16.6	103.7*	73.4	15.4	34.5*
C[C@@H]1CN([C@@H](C)CO)S(=O)(=O)c2ccc(/C=C/c3ccccc3)cc2O[C@H]1CN(C)C(=O)c1ccncc1	101.2*	6.4	-32.9	103.1*	65.5	38.4*	69.7*
CN(C)c1ccc2c(c1)[C@@H]1C[C@@H](CC(=O)NCc3ccc(Oc4ccccc4)cc3)O[C@H](CO)[C@@H]1O2	52.5	-10.4	-34.6	·	·	·	·
COc1ccc(S(=O)(=O)Nc2ccc3c(c2)C(=O)N([C@@H](C)CO)C[C@@H](C)[C@H](CN(C)S(=O)(=O)c2ccc(F)cc2)OCCCC[C@@H](C)O3)cc1	107.6*	2.9	-12.4	114.1*	64.8	10.8	22.9
Cc1ccc(S(=O)(=O)N(C)C[C@@H]2OCCCC[C@@H](C)Oc3ccc(NC(=O)Nc4ccc(C(F)(F)F)cc4)cc3C(=O)N([C@H](C)CO)C[C@H]2C)cc1	·	3.7	-76.3	·	·	·	·
C[C@H]1CCCCO[C@H](CN(C)S(=O)(=O)c2ccc(F)cc2)[C@@H](C)CN([C@@H](C)CO)C(=O)c2cc(NC(=O)C3CCCCC3)ccc2O1	86.4	-0.4	-77.2	·	·	·	·
C[C@@H]1CN([C@@H](C)CO)C(=O)CCCn2cc(nn2)CO[C@H]1CN(C)Cc1cccc(C(F)(F)F)c1	-84.4	·	-3.2	·	·	·	·
C[C@@H]1CN([C@@H](C)CO)C(=O)c2cc(-c3ccccc3)cnc2O[C@H]1CN(C)C(=O)NC1CCCC1	-11.8	-8.0	-9.3	·	·	·	·
CO[C@@H]1CN(C)C(=O)c2ccc(NC(=O)C3CCCC3)cc2OC[C@@H](C)N(C(=O)CC2CC2)C[C@@H]1C	66.0	·	-13.5	·	·	·	·
SMILES	T cruzi growth-1	C diff HTS	Pf Dd2 growth	T cruzi growth-2	T cruzi growth-3	3T3 cytotox	3T3 cytotox 2
Cc1ccc(S(=O)(=O)Nc2ccc3c(c2)C(=O)N([C@@H](C)CO)C[C@H](C)[C@H](CN(C)Cc2ccncc2)OCCCC[C@@H](C)O3)cc1	4.7	·	-46.1	·	·	·	·
C[C@@H]1CN([C@@H](C)CO)C(=O)Cc2cc(NS(=O)(=O)c3ccc(F)cc3)ccc2O[C@@H]1CN(C)C	75.3	1.8	9.1	·	·	·	·
COc1ccc(S(=O)(=O)N[C@@H]2C=C[C@H](CC(=O)NCCc3ccncc3)O[C@@H]2CO)cc1	38.7	0.0	-5.0	·	·	·	·
COc1ccc(S(=O)(=O)N(C)C[C@H]2OCCCC[C@@H](C)Oc3ccc(NS(=O)(=O)c4ccc(F)cc4)cc3C(=O)N([C@@H](C)CO)C[C@H]2C)cc1	100.4*	6.0	-51.3	98.5*	75.1	-16.2	-14.6
C[C@@H]1CN([C@H](C)CO)C(=O)c2c(c3ccccc3n2C)-c2ccccc2CO[C@@H]1CN(C)S(=O)(=O)c1ccsc1	52.0	-3.1	-5.3	·	·	·	·
C[C@@H]1CN([C@@H](C)CO)S(=O)(=O)c2ccc(C#Cc3ccccc3)cc2O[C@H]1CN(C)C(=O)CN(C)C	102.3*	-0.1	-66.9	99.7*	59.8	7.3	103.2*
CNC[C@@H]1OCCCC[C@@H](C)Oc2ccc(NC(=O)Nc3ccc4c(c3)OCO4)cc2C(=O)N([C@H](C)CO)C[C@@H]1C	95.5*	9.8	24.9	17.9	3.0	9.1	18.4
COc1ccc(NC(=O)Nc2ccc3c(c2)C(=O)N([C@H](C)CO)C[C@H](C)[C@H](CN(C)S(=O)(=O)c2ccc(F)cc2)OCCCC[C@H](C)O3)cc1	?	-2.2	-51.1	102.6*	57.7	1.6	6.9
C[C@@H]1CN([C@H](C)CO)C(=O)c2cc(C#Cc3ccccc3)cnc2O[C@H]1CN(C)C(=O)c1ccccn1	110.9*	-5.0	-23.9	101.2*	61.8	10.5	29.9*
Cc1ccc(S(=O)(=O)Nc2ccc3c(c2)C(=O)N([C@@H](C)CO)C[C@@H](C)[C@H](CN(C)S(=O)(=O)c2ccc(F)cc2)O3)cc1	47.1	-2.1	-20.3	·	·	·	·
C[C@H](CO)N1C[C@H](C)[C@@H](CN(C)S(=O)(=O)c2ccccc2)OCCCC[C@H](C)Oc2ccc(NS(=O)(=O)c3ccc(Cl)cc3)cc2C1=O	114.5*	-6.6	-4.2	100.6*	67.2	30.1	8.8
COCC(=O)N1CCCCN2[C@H](C1)[C@@H](c1ccc(-c3ccc(C)cc3)cc1)[C@@H]2CO	-8.6	-9.7	8.0	·	·	·	·
